Test results published in PubChem BioAssay (Tox21).
Inconclusive results are not listed. The source made the active and inactive calls. Unless noted, calls come from the whole dose curve; as a rule, active = well fitted curve in the direction sought with a large enough effect in the repeat runs; inconclusive = weak or mixed curves; inactive = no such curve, though single readings can be large; an effect the other way counts as inactive or inconclusive.

Experiments:
[1] = target: Luciferin 4-monooxygenase (Photinus pyralis) (UniProt P08659); test: qHTS assay to identify small molecule inhibitors of firefly luciferase (AID 1224835); note: nearly all actives have a fitted effect of over 25% in size
Luciferin 4-monooxygenase (Photinus pyralis), sequence (P08659 whole entry, looked up): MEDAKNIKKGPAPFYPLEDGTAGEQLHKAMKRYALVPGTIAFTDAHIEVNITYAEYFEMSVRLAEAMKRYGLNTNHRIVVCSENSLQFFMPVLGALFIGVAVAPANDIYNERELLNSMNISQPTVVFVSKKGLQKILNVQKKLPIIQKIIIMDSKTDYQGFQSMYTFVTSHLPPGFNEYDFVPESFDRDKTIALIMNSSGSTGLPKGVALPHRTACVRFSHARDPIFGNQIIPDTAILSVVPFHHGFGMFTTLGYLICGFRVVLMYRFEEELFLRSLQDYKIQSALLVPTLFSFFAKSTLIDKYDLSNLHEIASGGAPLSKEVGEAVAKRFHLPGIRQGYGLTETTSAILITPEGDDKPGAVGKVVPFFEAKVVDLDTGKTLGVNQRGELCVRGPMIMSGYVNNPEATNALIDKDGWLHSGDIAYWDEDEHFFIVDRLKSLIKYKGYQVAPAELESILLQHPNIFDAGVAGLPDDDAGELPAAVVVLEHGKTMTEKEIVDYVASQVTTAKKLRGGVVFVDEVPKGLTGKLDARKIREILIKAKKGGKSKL
How it was run: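 Biochemical qHTS: compounds run as interplate titrations against purified firefly enzyme, with D-luciferin and ATP each at its KM concentration. Light output recorded by CCD imaging.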

[2] = qHTS assay to identify small molecule agonists of the constitutive androstane receptor (CAR) signaling pathway - cell viability counter screen (AID 1224836); note: nearly all actives have a fitted effect of over 45% in size
How it was run: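 23 h treatment, 37 C, 5% CO2. Cell line: HepG2 stably expressing hCAR with a CYP2B6-2.2kb construct. Co-treatment: PK11195, 0.75 uM final. Read-out: CellTiter-Fluor fluorescence intensity.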

[3] = qHTS assay to identify small molecule antagonists of the constitutive androstane receptor (CAR) signaling pathway - cell viability counter screen (AID 1224837); note: nearly all actives have a fitted effect of over 45% in size
How it was run: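 HepG2 cells stably expressing hCAR and a CYP2B6-2.2kb reporter were plated and pre-incubated 4 hr at 37 C/5% CO2, then given compounds at 15 concentrations plus 50 nM CITCO (final). After 23 hr, viability was read by CellTiter-Fluor fluorescence.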

[4] = target: Nuclear receptor subfamily 1 group I member 3 (Homo sapiens) (UniProt Q14994); test: qHTS assay to identify small molecule antagonists of the constitutive androstane receptor (CAR) signaling pathway (AID 1224838); note: nearly all actives have a fitted effect of over 40% in size
Nuclear receptor subfamily 1 group I member 3 (Homo sapiens), sequence (Q14994 whole entry, looked up): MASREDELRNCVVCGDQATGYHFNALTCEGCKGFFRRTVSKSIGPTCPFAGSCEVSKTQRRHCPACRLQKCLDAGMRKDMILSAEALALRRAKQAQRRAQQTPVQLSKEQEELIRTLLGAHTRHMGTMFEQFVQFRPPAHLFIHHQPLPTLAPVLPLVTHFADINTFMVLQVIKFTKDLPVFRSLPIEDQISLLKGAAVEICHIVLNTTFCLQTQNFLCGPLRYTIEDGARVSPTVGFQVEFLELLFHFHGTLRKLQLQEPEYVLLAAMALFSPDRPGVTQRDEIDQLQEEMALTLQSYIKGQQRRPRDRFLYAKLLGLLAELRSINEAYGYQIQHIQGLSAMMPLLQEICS
How it was run: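 HepG2 cells stably co-transfected with hCAR and a CYP2B6-2.2kb luciferase reporter were seeded 4 h before compound addition at 15 concentrations. Cells were stimulated with 50 nM CITCO (final) for 24 h at 37 C; luciferase luminescence was then read.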

[5] = qHTS assay to identify small molecule antagonists of the estrogen related receptor signaling pathway with the pleiotropic PPARgamma coactivator (PGC) from Tox21 10K library - cell viability counter screen (AID 1224840; active = well fitted cell-killing curve with a large enough effect in the repeat runs, not every such curve was filed as active; note: nearly all actives have a fitted effect of over 40% in size)
How it was run: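 PGC/ERR cells were seeded at 2,000 cells/well and left 6 hours at 37 C/5% CO2 before pin-tool addition of compounds in DMSO. After 17.5 hours at 37 C, CellTiter-Fluor was added and fluorescence read 30 minutes later.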

[6] = qHTS assay to identify small molecule agonists of the estrogen related receptor signaling pathway with the pleiotropic PPARgamma coactivator (PGC) from Tox21 10K library (AID 1224842); note: nearly all actives have a fitted effect of over 15% in size
How it was run: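 PGC/ERR reporter cell line, 2,000 cells per well, incubated 6 h at 37 C before 23 nL compound in DMSO was added. After 18 h at 37 C, One-Glo luminescence read following 30 min at room temperature.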

[7] = qHTS assay to identify small molecule agonists of the hypoxia (HIF-1) signaling pathway - cell viability counter screen (AID 1224844; calls by dose curve; note: nearly all actives have a fitted effect of over 50% in size)
How it was run: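 HRE-bla ME-180 cells in medium with 0.5% dialyzed FBS were preincubated 5 hrs at 37C, exposed to compounds for 17 hrs, then viability was read as CellTiter-Glo luminescence after 30 min at room temperature, in the reporter wells.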

[8] = qHTS assay to identify small molecule agonists of H2AX (AID 1224845; active = well fitted activation curve with a large enough effect in the signal ratio in the repeat runs, not every such curve was filed as active; the % refers to the signal ratio)
How it was run: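 Wild-type CHO-K1 cells, plated overnight, exposed 3hr at 37C to 15 concentrations (0.76% DMSO final). Lysed, then HTRF anti-pH2AX (S139) cryptate and anti-H2AX-d2 antibodies, 24 hr room temperature; 665/620 nm emission read.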

[9] = qHTS assay to identify small molecule agonists of the hypoxia (HIF-1) signaling pathway (AID 1224846; active = well fitted activation curve with a large enough effect in the signal ratio in the repeat runs, not every such curve was filed as active; the % refers to the signal ratio)
How it was run: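 HRE-bla ME-180 cells (beta-lactamase reporter under hypoxia response element) were plated at 2,000 cells/well in medium with 0.5% dialyzed FBS, rested 5 hrs, then given compounds in DMSO for 17 hrs at 37C, 5% CO2. Reporter induction was read with CCF4-AM FRET substrate.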

[10] = qHTS assay to identify small molecule agonists of H2AX - cell viability counter screen (AID 1224847; calls by dose curve; note: top concentration of the series differs between compounds; nearly all actives have a fitted effect of over 30% in size)
How it was run: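 Compounds tested at 15 concentrations were incubated 3 hr at 37C with wild-type CHO-K1 cells; cellular ATP-based luminescence (CellTiter-Glo) indicated viability.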

[11] = qHTS assay to identify small molecule agonists of the estrogen related receptor (ERR) signaling pathway from Tox21 library (AID 1224849; calls by dose curve; note: nearly all actives have a fitted effect of over 15% in size); conditions: ERR reporter cell line, ONE-Glo luciferase, 18 h; at 92.4 µM (top of the series) unless noted
How it was run: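 ERR reporter cell line (NTP) seeded, rested 6 h at 37 C/5% CO2, then pinned with Tox21 compounds in DMSO. After 18 h at 37 C, ONE-Glo luciferase luminescence was read following 30 min at room temperature.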

[12] = qHTS RealTime-Glo MT Cell Viability Assay in HepG2 cells - 24 hour (AID 1224867); note: nearly all actives have a fitted effect of over 50% in size
How it was run: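 Tox21 10K library screened in qHTS format on HepG2 cells carrying RealTime-Glo reagents. Compounds were added after a 5 h preincubation, and the luminescent signal from continuous culture was measured repeatedly during 40 h treatment.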

[13] = qHTS RealTime-Glo MT Cell Viability Assay in HEK293 cells - 32 hour (AID 1224868); note: top concentration of the series differs between compounds; nearly all actives have a fitted effect of over 50% in size
How it was run: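 Luminescence generated by NanoLuc from substrate produced by living HEK293 cells served as the viability signal. Each value reflects the reading at its stated time point during continuous 40 h compound exposure at 37 C.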

[14] = A CellTox Green Cytotoxicity Assay to monitor cytotoxicity in HEK293 cells - 0 hour (AID 1224869); note: nearly all actives have a fitted effect of over 50% in size
How it was run: (§1)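 HEK293 cells premixed with CellTox Green dye were seeded at 600 cells/well and left 5 h at 37 C/5% CO2 before pin transfer of 23 nL compound in DMSO. Fluorescence from dye bound to dead-cell DNA was read during 40 h treatment.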

[15] = qHTS RealTime-Glo MT Cell Viability Assay in HepG2 cells - 40 hour (AID 1224870); note: nearly all actives have a fitted effect of over 50% in size
How it was run: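 HepG2 cells (600/well) mixed with RealTime-Glo MT reagent, settled 5 h at 37 C/5% CO2 before compound addition. Nonlytic NanoLuc luminescence from viable-cell prosubstrate reduction read repeatedly during 40 h treatment at 37 C.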

[16] = A CellTox Green Cytotoxicity Assay to monitor cytotoxicity in HEK293 cells - 40 hour (AID 1224871); note: nearly all actives have a fitted effect of over 45% in size
How it was run: as §1

[17] = target: Thyrotropin receptor (Homo sapiens) (UniProt P16473); test: qHTS assay to identify small molecule agonists of the thyroid stimulating hormone receptor (TSHR) signaling pathway (AID 1224843; calls by dose curve; note: nearly all actives have a fitted effect of over 45% in size)
Thyrotropin receptor (Homo sapiens), sequence (P16473 whole entry, looked up): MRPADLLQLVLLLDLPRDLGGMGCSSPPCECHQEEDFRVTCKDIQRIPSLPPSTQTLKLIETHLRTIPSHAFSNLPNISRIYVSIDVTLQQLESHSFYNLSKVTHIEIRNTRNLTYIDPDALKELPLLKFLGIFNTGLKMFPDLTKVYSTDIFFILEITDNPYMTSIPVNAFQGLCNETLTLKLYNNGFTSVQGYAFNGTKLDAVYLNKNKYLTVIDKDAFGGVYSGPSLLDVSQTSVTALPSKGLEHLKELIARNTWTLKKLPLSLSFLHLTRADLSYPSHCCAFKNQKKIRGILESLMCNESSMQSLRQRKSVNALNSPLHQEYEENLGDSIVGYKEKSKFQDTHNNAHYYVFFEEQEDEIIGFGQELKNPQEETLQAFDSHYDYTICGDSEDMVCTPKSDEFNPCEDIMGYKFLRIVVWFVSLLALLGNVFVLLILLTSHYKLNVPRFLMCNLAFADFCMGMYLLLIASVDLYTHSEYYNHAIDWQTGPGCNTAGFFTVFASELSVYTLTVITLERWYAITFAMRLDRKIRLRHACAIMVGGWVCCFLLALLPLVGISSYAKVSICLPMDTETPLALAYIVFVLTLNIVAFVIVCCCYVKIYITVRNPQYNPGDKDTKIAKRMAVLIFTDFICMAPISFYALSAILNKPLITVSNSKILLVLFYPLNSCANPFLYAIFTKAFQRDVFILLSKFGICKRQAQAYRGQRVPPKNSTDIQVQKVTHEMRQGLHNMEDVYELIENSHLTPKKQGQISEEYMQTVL
How it was run: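 TSHR-HEK293 cells in agonist mode, 30 min room-temperature step, then cAMP measured by competitive HTRF (cAMP-d2 with anti-cAMP cryptate) after 1 h at room temperature. Tested at 15 concentrations in triplicate.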

[18] = target: Nuclear receptor subfamily 1 group I member 3 (Homo sapiens) (UniProt Q14994); test: qHTS assay to identify small molecule agonists of the constitutive androstane receptor (CAR) signaling pathway (AID 1224839);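 note: HepG2 cells stably carrying human CAR and a CYP2B6 luciferase reporter; nearly all actives have a fitted effect of over 15% in size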
How it was run: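 Compounds tested at 15 concentrations on HepG2 cells stably harbouring hCAR and CYP2B6-2.2kb reporter constructs, co-treated with PK11195 (0.75 uM final), 24 h at 37 C; luminescent reporter signal quantified.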

[19] = qHTS assay to identify small molecule antagonists of the estrogen related receptor signaling pathway with the pleiotropic PPARgamma coactivator (PGC) from Tox21 10K library (AID 1224841; call rule not given here)
How it was run: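 PGC/ERR reporter cells were seeded at 2,000 cells/well and held 6 hours at 37 C/5% CO2 before pin-tool addition of compounds in DMSO. After 18 hours at 37 C, One-Glo was added and luminescence read after 30 minutes at room temperature.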

[20] = qHTS assay to identify small molecule antagonists of the estrogen related receptor (ERR) signaling pathway from Tox21 library (AID 1224848); note: nearly all actives have a fitted effect of over 50% in size
How it was run: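 ERR reporter cell line (from NTP) seeded 2,000 cells/well, rested 6 h at 37 C/5% CO2, then pin-dosed with compounds in DMSO. After 18 h at 37 C, ONE-Glo added; luminescence read after 30 min at room temperature.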
% is set by controls: 0 for no effect and ±100 for the full control effect.

CCCCCCCCC(=O)Cl
inactive: Potency [1] | Potency [2] | Potency [3] | outcome [4] | outcome [5] | outcome [6] | outcome [7] | outcome [8] | outcome [9] | Potency [10] | activity change, positive = activation [11] 0.757% | outcome [12] | Potency [13] | outcome [14] | outcome [15] | Potency [16]

CCOCCOCCOCC
inactive: Potency [1] | Potency [2] | Potency [3] | outcome [4] | outcome [5] | outcome [7] | outcome [8] | outcome [9] | outcome [12] | Potency [13] | outcome [14] | outcome [15] | Potency [16]

CCN(C)C(=O)Oc1cccc([C@H](C)N(C)C)c1
inactive: Potency [1] | Potency [2] | Potency [3] | outcome [4] | outcome [5] | Potency [17] | outcome [7] | outcome [8] | outcome [9] | outcome [12] | Potency [13] | outcome [14] | Potency [16]

COC(=O)CCCCCCCC(=O)OC
inactive: Potency [1] | Potency [2] | Potency [3] | Potency [18] | outcome [5] | Potency [19] | outcome [6] | Potency [17] | outcome [7] | outcome [8] | outcome [9] | Potency [10] | activity change, positive = activation [11] 1.98% | Potency [13] | outcome [14] | Potency [16]

CCc1ccc(C=O)cc1
inactive: Potency [1] | Potency [2] | Potency [3] | Potency [18] | outcome [5] | outcome [6] | Potency [17] | outcome [7] | outcome [8] | outcome [9] | Potency [10] | Potency [20] | activity change, positive = activation [11] 5.25% | outcome [12] | Potency [13] | outcome [14] | outcome [15] | Potency [16]

c1ccc2nccnc2c1
inactive: Potency [1] | Potency [2] | Potency [3] | outcome [4] | outcome [5] | outcome [7] | outcome [8] | outcome [9] | Potency [10] | outcome [12] | Potency [13] | outcome [15] | Potency [16]

CN(C)c1ccc(C=O)cc1
inactive: Potency [1] | Potency [2] | Potency [3] | Potency [18] | outcome [5] | Potency [19] | outcome [6] | Potency [17] | outcome [7] | outcome [8] | outcome [9] | activity change, positive = activation [11] 0.183% | outcome [12] | Potency [13] | outcome [14] | outcome [15] | Potency [16]

Cc1cccc(C)c1OCC(C)N (configuration not stated)
inactive: Potency [1] | Potency [2] | Potency [3] | Potency [18] | outcome [5] | Potency [19] | outcome [6] | Potency [17] | outcome [7] | outcome [8] | outcome [9] | Potency [10] | Potency [20] | activity change, positive = activation [11] -2% [at 42.5 µM] | Potency [13] | outcome [15] | Potency [16]

CCCCCCCCOS(=O)(=O)O
inactive: Potency [1] | Potency [2] | Potency [3] | Potency [18] | outcome [5] | Potency [19] | outcome [6] | Potency [17] | outcome [7] | outcome [8] | outcome [9] | Potency [10] | activity change, positive = activation [11] 6.25% | outcome [12] | Potency [13] | outcome [14] | outcome [15] | Potency [16]

CC(=O)c1sc(C)nc1C
inactive: Potency [1] | Potency [2] | Potency [3] | Potency [18] | outcome [5] | Potency [19] | outcome [6] | Potency [17] | outcome [7] | outcome [8] | outcome [9] | Potency [10] | activity change, positive = activation [11] -11% | outcome [12] | Potency [13] | outcome [14] | outcome [15] | Potency [16]

CC(C)=O
inactive: Potency [1] | Potency [2] | Potency [3] | outcome [4] | outcome [5] | Potency [17] | outcome [7] | outcome [8] | outcome [9] | Potency [10] | outcome [12] | Potency [13] | outcome [14] | Potency [16]

CN(C)CCOCCO
inactive: Potency [1] | Potency [2] | Potency [3] | Potency [18] | outcome [5] | Potency [19] | outcome [6] | Potency [17] | outcome [7] | outcome [8] | outcome [9] | Potency [10] | activity change, positive = activation [11] 6.59% | outcome [12] | Potency [13] | outcome [14] | outcome [15] | Potency [16]

COc1cc(NS(=O)(=O)c2ccc(N)cc2)nc(OC)n1
inactive: Potency [1] | Potency [2] | Potency [3] | outcome [4] | outcome [5] | Potency [19] | outcome [6] | outcome [7] | outcome [8] | Potency [10] | Potency [20] | outcome [12] | Potency [13] | outcome [14] | outcome [15] | Potency [16]

CCCCCCOC(=O)CC
inactive: Potency [1] | Potency [2] | Potency [3] | outcome [4] | outcome [5] | outcome [6] | outcome [7] | outcome [8] | outcome [9] | Potency [10] | Potency [20] | activity change, positive = activation [11] -0.0388% | outcome [12] | Potency [13] | outcome [14] | outcome [15] | Potency [16]

COc1nccnc1NS(=O)(=O)c1ccc(N)cc1
inactive: Potency [1] | Potency [2] | Potency [3] | Potency [18] | outcome [5] | Potency [19] | outcome [6] | outcome [7] | outcome [8] | outcome [9] | Potency [10] | Potency [20] | activity change, positive = activation [11] -1.96% [at 42.5 µM] | outcome [12] | Potency [13] | outcome [14] | outcome [15] | Potency [16]

CCCOC(=O)C(C)O (configuration not stated)
inactive: Potency [1] | Potency [2] | Potency [3] | outcome [4] | outcome [5] | Potency [17] | outcome [7] | outcome [8] | outcome [9] | Potency [10] | outcome [12] | Potency [13] | outcome [14] | outcome [15] | Potency [16]
